# Screening data deposited in PubChem BioAssay by National Center for Advancing Translational Sciences (NCATS).
# Sampled rows, rich in hits. Any-hit rate of the full collection: about 3.1%.
# D3 antag = D3 dopamine receptor (human) antagonism. max response, negative = inhibition, %. D3R cells, DiscoveRx beta-arrestin luminescence, antagonist mode; active compounds read low. hit rate 2.5% among 360,000. P35462; in the data active = max response below about -50%; inconclusive = no clear call, values can overlap the other calls
# Target sequence (P35462 whole entry, looked up): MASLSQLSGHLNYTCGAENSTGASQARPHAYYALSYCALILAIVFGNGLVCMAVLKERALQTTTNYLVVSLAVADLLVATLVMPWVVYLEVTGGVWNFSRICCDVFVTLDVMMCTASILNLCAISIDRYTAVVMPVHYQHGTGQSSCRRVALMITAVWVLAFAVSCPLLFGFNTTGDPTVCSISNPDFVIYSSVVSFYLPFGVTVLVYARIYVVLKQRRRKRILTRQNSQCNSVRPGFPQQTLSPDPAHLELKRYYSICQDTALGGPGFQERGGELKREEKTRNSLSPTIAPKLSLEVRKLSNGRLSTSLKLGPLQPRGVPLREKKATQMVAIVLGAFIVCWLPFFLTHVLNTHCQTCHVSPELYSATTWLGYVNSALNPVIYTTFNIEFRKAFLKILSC
#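 Cells plated overnight at 1500 cells/well, then exposed to library compounds with dopamine controls for 90 minutes at 37 degrees C. DiscoveRx reagent added for 30–60 minutes at room temperature; luminescence read, quantitative HTS format.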
# RGS4 inh = blocks human RGS4-accelerated GTP hydrolysis | Transcreener GDP fluorescence polarization, RGS4-accelerated GTP hydrolysis | Potency, µM (top dose mostly 114 µM), usual class: inhibitors | hit rate 0.039% among 390,000 | AID 504845; active = well fitted inhibition curve with a large enough effect; inconclusive = small, poorly fitted or top-dose-only effect; inactive = no such curve, though single readings can be large or run the other way; note: nearly all actives have a fitted effect of over 75% in size
# Target sequence (P49798 whole entry, looked up): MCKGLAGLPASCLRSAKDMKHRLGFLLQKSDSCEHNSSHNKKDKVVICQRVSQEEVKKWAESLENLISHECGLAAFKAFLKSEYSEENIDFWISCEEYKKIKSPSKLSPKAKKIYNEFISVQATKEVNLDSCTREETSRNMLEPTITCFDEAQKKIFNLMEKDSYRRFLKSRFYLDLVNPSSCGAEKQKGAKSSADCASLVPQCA
#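 MLSMR compounds (23 nl, pin-transferred) preincubated 10 min at room temperature with a 500nM (2x) first reagent, then RGS4 at 900nM (2x) plus Transcreener GDP mix added; fluorescence polarization (620/688 nm) read before and after 90 min at 30 °C.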
# uPA generation = blocks generation of uPA at the cell surface; cell surface uPA generation assay, qHTS; Potency, µM (series often up to 38.3 µM), usual class: inhibitors; hit rate 0.31% among 330,000; active = well fitted inhibition curve with a large enough effect; inconclusive = small, poorly fitted or top-dose-only effect; inactive = no such curve, though single readings can be large or run the other way; tested in mouse RAW 264.7 cells; note: nearly all actives have a fitted effect of over 55% in size
# DRD3 agonist = activates the human D3 dopamine receptor; max activation, %; D3R DiscoveRx beta-arrestin cells, luminescence, 90 min; P35462; hit rate 0.58% among 410,000; in the data active = max activation above about 30%
#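 Agonist-mode cell screen: cells plated at 1500/well and incubated overnight at 37 °C, then exposed to library compounds for 90 min at 37 °C. Detection reagent was added for 30–60 min at room temperature, and luminescence was read.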
# A number is an active result; 0 = inactive; ? = inconclusive; - = no result given; [ ] = remark or other dose.
SMILES,D3 antag,RGS4 inh,uPA generation,DRD3 agonist
CCN1CCN(Cc2ccc(NC(=O)c3cc(NC(=O)c4cnn(-c5ccccc5)c4N)cc(OC)c3)cc2C(F)(F)F)CC1,0,0,0,0
CCCN(CCC)Cc1cc2ccccc2c2c1COC2,-64,0,0,0
COC(=O)[C@]1(C)N[C@H](CN(C)C(=O)Nc2ccc(OC)cc2)[C@@H]2C(=O)N(Cc3ccccc3)C(=O)[C@@H]21,0,0,0,34
COc1ccc(C(=O)NCc2c(C)nn(Cc3ccccc3)c2C)cc1S(=O)(=O)N1CCOCC1,0,0,10µM,0
O=C1c2cc(O)cc(O)c2C(=O)c2c1cc(O)c([C@@H](CO)CCO)c2O,-53,0,0,0
COc1ccc(-c2nn(Cc3ccccc3)cc2C(=O)N2CCN(c3ccccn3)CC2)cc1OC,0,0,0,0
COc1ccc(CN(C)CC2CCCN(CCc3ccccc3C)C2)cc1O (configuration not stated),0,0,0,0
Cc1ccc(S(=O)(=O)Nc2c(C)n(C)n(-c3ccccc3)c2=O)cc1C(=O)OC(C)C(=O)c1ccccc1 (configuration not stated),0,0,5µM,0
CC1(C)CC[C@]2(C(=O)O[C@@H]3O[C@H](CO)[C@@H](O)[C@H](O)[C@H]3O)CC[C@]3(C)C(=CCC4[C@@]5(C)CC[C@H](O[C@@H]6O[C@H](C(=O)O)[C@@H](O[C@H]7OC[C@@H](O)[C@@H](O)[C@@H]7O)[C@H](O)[C@H]6O)C(C)(C)C5CC[C@]43C)[C@@H]2C1 (some centres not stated),0,0,0,0
Cc1cccc(N2C(=O)CS/C2=N\NC(=O)c2cccnc2)c1C,0,0,0,0
CCOC(=O)CN(C(=O)CSc1nnc(CNc2ccc(F)cc2)n1C)c1ccccc1,0,0,0,0
CCCN(CC)C(CC)C(=O)Nc1c(C)cccc1C (configuration not stated),-,-,-,0
CN[C@@H]1[C@@H](O)[C@@H](O[C@@H]2[C@@H](O)[C@H](O[C@H]3O[C@H](CN)[C@@H](O)[C@H](O)[C@H]3O)[C@@H](N)C[C@H]2NC(=O)C(O)CN)OC[C@]1(C)O (some centres not stated),-,-,-,0
Cc1nn(C(C)C(=O)N2CCN(c3ccc(F)cc3)CC2)c(=O)c2c1sc1ccccc12 (configuration not stated),-,0,-,0
CCc1oc(C(=O)O)cc1CN(CC)CC,-66,0,0,0
COc1ccc(N2CCN(C3CCCN(Cc4cccc(C)c4)C3)CC2)cc1 (configuration not stated),0,0,0,0
CC1Cc2ccccc2N1C(=O)CSc1nnc2c(n1)[nH]c1ccc(F)cc12 (configuration not stated),-67.7,0,0,0
CCN(CC)CCNC(=O)c1ccc(Sc2ccc(C)cc2)c(NC(C)=O)c1,-88,0,0,0
CCN1CCN(C(=S)c2ccc(Cl)cc2)CC1,-69,?,0,0
O=C(CCN1CCN(c2ccccc2)CC1)Nc1ccc(Cl)cc1,-62,0,0,0
Cc1ccccc1OCC(=O)Nc1ccc2[nH]c(=O)sc2c1,-,0,-,0
COc1ccc2nc3sc(C(=O)Nc4cc(Cl)c(OC)cc4OC)cc3cc2c1,-,0,-,0
COc1ccc(NC(=O)C2CCCN(C(=O)Nc3ccc(OC)cc3)C2)cc1 (configuration not stated),0,0,0,0
COc1cc2c(cc1NC(=O)CSc1ccccc1)oc1ccccc12,0,0,0,0
N#C/C(=C1\SCC(c2ccccc2Cl)S1)n1ccnc1 (configuration not stated),-,-,-,0
SMILES,D3 antag,RGS4 inh,uPA generation,DRD3 agonist
CCNC(=O)C1(C)CCCN1C(=O)c1cnc2ccccc2n1 (configuration not stated),-58,-,-,0
COc1ccc(NC(=O)CC(C)C)c([N+](=O)[O-])c1,0,0,0,0
Cc1ccc(-n2ncc3c(N4CCN(Cc5ccccc5)CC4)ncnc32)cc1,-,0,-,0
CCOc1ccc(S(=O)(=O)N(CC(=O)N2CCc3ccccc32)Cc2ccco2)cc1,-66,0,0,0
CCOC(=O)N1C(=O)[C@](c2ccc(Cl)cc2)(C(C)C)N1C(=O)OCC,0,0,0,0
OC[C@]1(O)OC[C@@H](O)[C@H](O)[C@@H]1O,-,-,-,0
COc1cc(C(=O)Oc2c(CN3CCOCC3)cc(Cl)c3cccnc23)cc(OC)c1OC,-111,0,?,0
COc1ccc(-n2nnnc2S(=O)(=O)Cc2ccc(C(=O)O)cc2)cc1,0,0,-,0
c1ccc(-c2cnc(SCCN3CCOCC3)n2CC2CCCO2)cc1 (configuration not stated),-57,0,0,0
CSc1ccc(CN2CCCCCC2)cc1,?,0,0,0
Cc1ccc(C)c(N2C(=O)N(Cc3cc(=O)n4ccccc4n3)c3ccccc3S2(=O)=O)c1,-,0,-,0
CCCCCCN1CCN(C2CN(Cc3ccccc3)S(=O)(=O)C2)CC1 (configuration not stated),-94,-,-,0
CC(=O)Nc1ccc(-n2c(=O)c3ccccc3c3ccccc3c2=O)cc1,-88,0,0,0
C=CCN1CCc2nc(N)sc2CC1,0,0,0,93
CCC(c1nnnn1C(C)(C)CC)N1CCN(c2ccccc2F)CC1 (configuration not stated),0,0,0,0
CCN1CCN(c2nc(Nc3cccc(C)c3)nc(N)c2[N+](=O)[O-])CC1,-65,0,0,0
CCCCCCc1cc2cc(C(=O)Nc3ccccc3)c(=O)oc2cc1O,0,0,0,51
COc1cc(C(C)=O)ccc1OCC(O)CN1CCN(c2ccccn2)CC1 (configuration not stated),0,0,0,78
Cc1[nH]c2ccc(C(=O)NCCCN3CCCCC3)cc2c1C,?,0,0,0
CCCS(=O)(=O)c1nc(S(=O)(=O)c2ccc(C)cc2)c(N2CCCCC2)s1,0,-,-,0
COCCN1C(=O)N[C@@H](c2cccs2)C(C(C)=O)=C1C,0,0,0,35
O=C(NCCc1cccc(Cl)c1)c1ccc(OC2CCN(Cc3ccccn3)CC2)cc1,-59,0,?,0
Cc1ccc(CN2C(=O)c3ccccc3Sc3ccc(C(=O)NCc4ccco4)cc32)cc1,-,0,-,0
COc1ccccc1NC(=O)CN1CCN(c2ccccc2OC)CC1,0,0,0,0
Cc1ccc(Nc2nc(N)c3ccccc3n2)cc1C,0,0,7.1µM,0
SMILES,D3 antag,RGS4 inh,uPA generation,DRD3 agonist
Cc1ccc(CCNC(=O)CN2CCN(Cc3ccc(Cl)cc3)C2=O)cc1,-,0,-,0
O=C(NCCN1CCN(c2cccc(Cl)c2)CC1)Nc1ccccc1,-91,0,0,0
CCOc1ccccc1CNS(=O)(=O)c1ccc(-c2cnc(C3CC3)o2)cc1,0,0,0.28µM,0
CC(=O)NC(C)(c1ccccc1)c1nc(-c2cncnc2)cs1 (configuration not stated),-60,-,-,0
COc1ccc(-c2nsc3c(N4CCCCC4C)ncnc23)cc1 (configuration not stated),0,0,3.2µM,0
O=C(Nc1ccc(Cl)c(Cl)c1)Nc1nccs1,0,0,3.16µM,0
Cc1nnc(Sc2cc(NCCCO)c([N+](=O)[O-])c3nonc23)s1,-97,?,0,0
CCOC(=O)c1ccc(-n2c(=S)sc3c(=O)[nH]c(C)nc32)cc1,0,?,-,51
CCOc1ccc(CNC(=O)c2cnc3sc(N(CC)CC)nn3c2=O)cc1,-,0,-,0
O=C(NC(c1ccccc1)c1ccsc1)C1CCN(Cc2ccccc2)CC1 (configuration not stated),?,-,-,0
